Source: the supplement of paper PMC7411054
Structures can show the parent of a compound that is named as a salt.

Assays:
Assay in all cases: phenotypically active (imaging signature differs from DMSO and reproducible) at any of 0.3-9 uM (binary (1 = active, 0 = inactive)); higher = active
Conditions in all cases: treatment time: 24 h
A549-ACTB-RAB5A = system: A549-ACTB-RAB5A
In short: (§1)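 Two criteria together defined phenotypic activity: deviation and reproducibility. Deviation meant ≥3 of 4 wells beyond the 95th percentile of Euclidean distances in solvent control wells, and reproducibility meant a median replicate Pearson correlation above the 95th percentile of non-replicates. Wells had been treated for 24 h at 0.3, 1, 3 or 9 µM in fifteen gene-edited A549, HepG2 and WPMY1 reporter lines before live imaging.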

A549-CANX-COX4 = system: A549-CANX-COX4
In short: as §1

A549-GM130-SQSTM1 = system: A549-GM130-SQSTM1
In short: as §1

A549-TP53BP1-CLTA = system: A549-TP53BP1-CLTA
In short: as §1

A549-TUBA1B-RELA = system: A549-TUBA1B-RELA
In short: as §1

HepG2-ACTB-RAB5A = system: HepG2-ACTB-RAB5A
In short: as §1

HepG2-CANX-COX4 = system: HepG2-CANX-COX4
In short: as §1

HepG2-GM130-SQSTM1 = system: HepG2-GM130-SQSTM1
In short: as §1

HepG2-TP53BP1-CLTA = system: HepG2-TP53BP1-CLTA
In short: as §1

HepG2-TUBA1B-RELA = system: HepG2-TUBA1B-RELA
In short: as §1

WPMY1-ACTB-RAB5A = system: WPMY1-ACTB-RAB5A
In short: as §1

WPMY1-CANX-COX4 = system: WPMY1-CANX-COX4
In short: as §1

WPMY1-GM130-SQSTM1 = system: WPMY1-GM130-SQSTM1
In short: as §1

WPMY1-TP53BP1-CLTA = system: WPMY1-TP53BP1-CLTA
In short: as §1

WPMY1-TUBA1B-RELA = system: WPMY1-TUBA1B-RELA
In short: as §1

Measured: phenotypically active

N#CC(CCN1CCC(C(=O)O)(c2ccccc2)CC1)(c1ccccc1)c1ccccc1 [difenoxin]
inactive: A549-ACTB-RAB5A 0 | A549-CANX-COX4 0 | A549-GM130-SQSTM1 0 | A549-TP53BP1-CLTA 0 | A549-TUBA1B-RELA 0 | HepG2-ACTB-RAB5A 0 | HepG2-CANX-COX4 0 | HepG2-GM130-SQSTM1 0 | HepG2-TP53BP1-CLTA 0 | HepG2-TUBA1B-RELA 0 | WPMY1-ACTB-RAB5A 0 | WPMY1-CANX-COX4 0 | WPMY1-GM130-SQSTM1 0 | WPMY1-TP53BP1-CLTA 0 | WPMY1-TUBA1B-RELA 0

CCN1C[C@]2(COC)CC[C@H](O)[C@@]34[C@@H]5C[C@H]6[C@H](OC(C)=O)[C@@H]5[C@](O)(C[C@@H]6OC)[C@H](C[C@H]23)[C@H]14 [Condelphine]
inactive: A549-ACTB-RAB5A 0 | A549-CANX-COX4 0 | A549-GM130-SQSTM1 0 | A549-TP53BP1-CLTA 0 | A549-TUBA1B-RELA 0 | HepG2-ACTB-RAB5A 0 | HepG2-CANX-COX4 0 | HepG2-GM130-SQSTM1 0 | HepG2-TP53BP1-CLTA 0 | HepG2-TUBA1B-RELA 0 | WPMY1-ACTB-RAB5A 0 | WPMY1-CANX-COX4 0 | WPMY1-GM130-SQSTM1 0 | WPMY1-TP53BP1-CLTA 0 | WPMY1-TUBA1B-RELA 0

CNCC(O)c1ccc(O)c(OC)c1 (stereo not drawn) [Metanephrine hydrochloride DL]
inactive: A549-ACTB-RAB5A 0 | A549-CANX-COX4 0 | A549-GM130-SQSTM1 0 | A549-TP53BP1-CLTA 0 | A549-TUBA1B-RELA 0 | HepG2-ACTB-RAB5A 0 | HepG2-CANX-COX4 0 | HepG2-GM130-SQSTM1 0 | HepG2-TP53BP1-CLTA 0 | HepG2-TUBA1B-RELA 0 | WPMY1-ACTB-RAB5A 0 | WPMY1-CANX-COX4 0 | WPMY1-GM130-SQSTM1 0 | WPMY1-TP53BP1-CLTA 0 | WPMY1-TUBA1B-RELA 0

COc1ccc(OC)c(C(O)C(C)N)c1 (stereo not given) [methoxamine]
inactive: A549-ACTB-RAB5A 0 | A549-CANX-COX4 0 | A549-GM130-SQSTM1 0 | A549-TP53BP1-CLTA 0 | A549-TUBA1B-RELA 0 | HepG2-ACTB-RAB5A 0 | HepG2-CANX-COX4 0 | HepG2-GM130-SQSTM1 0 | HepG2-TP53BP1-CLTA 0 | HepG2-TUBA1B-RELA 0 | WPMY1-ACTB-RAB5A 0 | WPMY1-CANX-COX4 0 | WPMY1-GM130-SQSTM1 0 | WPMY1-TP53BP1-CLTA 0 | WPMY1-TUBA1B-RELA 0

COc1ccc2c(c1)[C@]13CCCC[C@@H]1[C@H](C2)N(C)CC3 [dextromethorphan]
inactive: A549-ACTB-RAB5A 0 | A549-CANX-COX4 0 | A549-GM130-SQSTM1 0 | A549-TP53BP1-CLTA 0 | A549-TUBA1B-RELA 0 | HepG2-ACTB-RAB5A 0 | HepG2-CANX-COX4 0 | HepG2-GM130-SQSTM1 0 | HepG2-TP53BP1-CLTA 0 | HepG2-TUBA1B-RELA 0 | WPMY1-ACTB-RAB5A 0 | WPMY1-CANX-COX4 0 | WPMY1-GM130-SQSTM1 0 | WPMY1-TP53BP1-CLTA 0 | WPMY1-TUBA1B-RELA 0

O=C1CCC[C@@H]2[C@H]3CCCN4CCC[C@@H](CN12)[C@@H]34 [Matrine]
inactive: A549-ACTB-RAB5A 0 | A549-CANX-COX4 0 | A549-GM130-SQSTM1 0 | A549-TP53BP1-CLTA 0 | A549-TUBA1B-RELA 0 | HepG2-ACTB-RAB5A 0 | HepG2-CANX-COX4 0 | HepG2-GM130-SQSTM1 0 | HepG2-TP53BP1-CLTA 0 | HepG2-TUBA1B-RELA 0 | WPMY1-ACTB-RAB5A 0 | WPMY1-CANX-COX4 0 | WPMY1-GM130-SQSTM1 0 | WPMY1-TP53BP1-CLTA 0 | WPMY1-TUBA1B-RELA 0

CCOC(=O)C1(c2ccccc2)CCN(C)CC1 [meperidine]
inactive: A549-ACTB-RAB5A 0 | A549-CANX-COX4 0 | A549-GM130-SQSTM1 0 | A549-TP53BP1-CLTA 0 | A549-TUBA1B-RELA 0 | HepG2-ACTB-RAB5A 0 | HepG2-CANX-COX4 0 | HepG2-GM130-SQSTM1 0 | HepG2-TP53BP1-CLTA 0 | HepG2-TUBA1B-RELA 0 | WPMY1-ACTB-RAB5A 0 | WPMY1-CANX-COX4 0 | WPMY1-GM130-SQSTM1 0 | WPMY1-TP53BP1-CLTA 0 | WPMY1-TUBA1B-RELA 0

C[C@]12Cc3cn[nH]c3C[C@@H]1CC[C@@H]1[C@@H]2CC[C@@]2(C)[C@H]1CC[C@]2(C)O [stanozolol]
inactive: A549-ACTB-RAB5A 0 | A549-CANX-COX4 0 | A549-GM130-SQSTM1 0 | A549-TP53BP1-CLTA 0 | A549-TUBA1B-RELA 0 | HepG2-ACTB-RAB5A 0 | HepG2-CANX-COX4 0 | HepG2-GM130-SQSTM1 0 | HepG2-TP53BP1-CLTA 0 | HepG2-TUBA1B-RELA 0 | WPMY1-ACTB-RAB5A 0 | WPMY1-CANX-COX4 0 | WPMY1-GM130-SQSTM1 0 | WPMY1-TP53BP1-CLTA 0 | WPMY1-TUBA1B-RELA 0

C/C(O)=C(/C#N)C(=O)Nc1cc(Br)ccc1Br
inactive: A549-ACTB-RAB5A 0 | A549-CANX-COX4 0 | A549-GM130-SQSTM1 0 | A549-TP53BP1-CLTA 0 | A549-TUBA1B-RELA 0 | HepG2-ACTB-RAB5A 0 | HepG2-CANX-COX4 0 | HepG2-GM130-SQSTM1 0 | HepG2-TP53BP1-CLTA 0 | HepG2-TUBA1B-RELA 0 | WPMY1-ACTB-RAB5A 0 | WPMY1-CANX-COX4 0 | WPMY1-GM130-SQSTM1 0 | WPMY1-TP53BP1-CLTA 0 | WPMY1-TUBA1B-RELA 0

O=P1(NCCCl)OCCCN1CCCl (stereo not given) [ifosfamide]
inactive: A549-ACTB-RAB5A 0 | A549-CANX-COX4 0 | A549-GM130-SQSTM1 0 | A549-TP53BP1-CLTA 0 | A549-TUBA1B-RELA 0 | HepG2-ACTB-RAB5A 0 | HepG2-CANX-COX4 0 | HepG2-GM130-SQSTM1 0 | HepG2-TP53BP1-CLTA 0 | HepG2-TUBA1B-RELA 0 | WPMY1-ACTB-RAB5A 0 | WPMY1-CANX-COX4 0 | WPMY1-GM130-SQSTM1 0 | WPMY1-TP53BP1-CLTA 0 | WPMY1-TUBA1B-RELA 0

CCCN1CCC[C@@H]2Cc3n[nH]cc3C[C@H]21 [(-)-Quinpirole hydrochloride]
inactive: A549-ACTB-RAB5A 0 | A549-CANX-COX4 0 | A549-GM130-SQSTM1 0 | A549-TP53BP1-CLTA 0 | A549-TUBA1B-RELA 0 | HepG2-ACTB-RAB5A 0 | HepG2-CANX-COX4 0 | HepG2-GM130-SQSTM1 0 | HepG2-TP53BP1-CLTA 0 | HepG2-TUBA1B-RELA 0 | WPMY1-ACTB-RAB5A 0 | WPMY1-CANX-COX4 0 | WPMY1-GM130-SQSTM1 0 | WPMY1-TP53BP1-CLTA 0 | WPMY1-TUBA1B-RELA 0
